Test results published in the OligoGym collection.
Further: reference of the scale not given here.

Each sequence was assayed against FASN (assay: pooled miR-30 sensor sort-seq; sequence = guide strand). Details: shRNA.
In the case of ATAGGTGACTTCCAGCAGCAGC, the sensor-assay potency score (higher = more potent) was -1.01. Sequence TTCAGCTTGCCGGACCGCCGGG has a sensor-assay potency score (higher = more potent) of -0.801. With TTGAGCTCCTGCAGCAGTGGGG the sensor-assay potency score (higher = more potent) was -0.482. TTCTTTGATGCACTGTCCCCTC showed a sensor-assay potency score (higher = more potent) of -0.75. TTGTTGACATTGTACTCGGCGG showed a sensor-assay potency score (higher = more potent) of -1.03. TTCTCTGACACCTCGAAGGCAC gave a sensor-assay potency score (higher = more potent) of -0.474. With TAGGTGGGGATGCTGAGCCGGG the sensor-assay potency score (higher = more potent) was -1.21. For TTGGAGAGCAGCACACACCGGA, the sensor-assay potency score (higher = more potent) was -0.273. TTTCTCACAGATACGCTCCATG showed a sensor-assay potency score (higher = more potent) of -0.419. Work on TAGCCCACGAGTGTCTCGGGGT yielded a sensor-assay potency score (higher = more potent) of -0.532. In the case of TCCACGAACTCAAACACCGGGG, the sensor-assay potency score (higher = more potent) was -1.02. In the case of TTCCTCGGAGTGAATCTGGGTT, the sensor-assay potency score (higher = more potent) was 0.14. TTCATAGGTGACTTCCAGCAGC showed a sensor-assay potency score (higher = more potent) of -0.213. TTGATGATCAGGTCCACGGCGG gave a sensor-assay potency score (higher = more potent) of 0.0156. With TAGAGGTGCTGAGCCAGCGGGC the sensor-assay potency score (higher = more potent) was -1.55.

These sequences were tested against FBLIM1 in the same assay as above. Details: shRNA.
TTCTGGTAGAAGCTCTGCCCAG gave a sensor-assay potency score (higher = more potent) of -1.24. TTGAAGAGCTGCATAGGTGCAG showed a sensor-assay potency score (higher = more potent) of 0.627. With TCTGGTAGAAGCTCTGCCCAGC the sensor-assay potency score (higher = more potent) was -0.202. For TTTCATGGAAGTTTCTTCCCAT, the sensor-assay potency score (higher = more potent) was 0.731. TAGACAGGAAACTCTGGCCCAG showed a sensor-assay potency score (higher = more potent) of -0.916. With TCTAAGTCTGCAATGAGTGAGG the sensor-assay potency score (higher = more potent) was -0.617. Work on TAATAAACCAGTAGACAGGAAA yielded a sensor-assay potency score (higher = more potent) of -1.08. With TTTCTCAACAGGTTCTGCCGGG the sensor-assay potency score (higher = more potent) was 0.497. In the case of TGAAGAGCTGCATAGGTGCAGC, the sensor-assay potency score (higher = more potent) was -0.713. Sequence TTTCCTGTAGAAGTCGTCCAGG has a sensor-assay potency score (higher = more potent) of -0.297. In the case of TTCTCAACAGGTTCTGCCGGGG, the sensor-assay potency score (higher = more potent) was -0.331. Work on TCGACAGACAGGAGGATCCTGC yielded a sensor-assay potency score (higher = more potent) of -0.78.

Each sequence was assayed against FBXL21 in the same assay as above. Details: shRNA.
With TTCAGTGTGAATTTCATCTAGG the sensor-assay potency score (higher = more potent) was 0.327. AACAACATTAACTCTAGGGGAA showed a sensor-assay potency score (higher = more potent) of -0.232. TAACAACATTAACTCTAGGGGA was tested, and the sensor-assay potency score (higher = more potent) was -0.101. TCAAATTCAAACTTTCTCCAAA gave a sensor-assay potency score (higher = more potent) of -0.476. With TTAACATGAGTCTCGCTTGAGA the sensor-assay potency score (higher = more potent) was -0.687. TTCTTTGAAGAACGTCTCGAAT was tested, and the sensor-assay potency score (higher = more potent) was -1.19. TTGAGTTGATAAAAACAACTGT gave a sensor-assay potency score (higher = more potent) of 0.22. Sequence TAGAGTGTCACTATTATTGGCC has a sensor-assay potency score (higher = more potent) of 0.27. TTTAATGATCTGCTGAATGAGA gave a sensor-assay potency score (higher = more potent) of -0.579. TCACACAGTCTTACAAACCTGA showed a sensor-assay potency score (higher = more potent) of 0.117. Sequence TGCATAACAACATTAACTCTAG has a sensor-assay potency score (higher = more potent) of -0.667.
